Among the data in PubChem BioAssay (Tox21) are Potency and outcome values, retold here.

Inconclusive results are not listed. Active and inactive are the calls of the source. Unless noted, calls come from the whole dose curve.

Experiment [1] can be described thus: Nuclear factor erythroid 2-related factor 2/antioxidant responsive element (Nrf2/ARE) small molecule agonists: qHTS cell viability counter screen in human keratinocytes (AID 1919968; active = well fitted curve in the direction sought with a large enough effect in the repeat runs; an effect the other way counts as inactive or inconclusive; note: nearly all actives have a fitted effect of over 55% in size; note: potency is the fitted concentration of half-maximal effect). Put shortly: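 Cells of the KeratinoSens line were plated at 1,500 per well and left for 5 h before compound transfer from DMSO stocks. After a 23 h incubation (37 C, 5% CO2), CellTiter-Fluor was added. Signal was taken as fluorescence intensity 1 h later.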
(In general: qHTS replaces the single test concentration by a dilution series.)

Experiment [2] can be described thus: Nuclear factor erythroid 2-related factor 2/antioxidant responsive element (Nrf2/ARE) small molecule agonists: luciferase reporter gene qHTS assay in human keratinocytes (AID 1919969). Note: nearly all actives have a fitted effect of over 35% in size. Note: potency is the fitted concentration of half-maximal effect. Background: Reporter assays use an easily measured gene product as a stand-in for the process of interest.
The target of experiment [3] is Gonadotropin-releasing hormone receptor (Homo sapiens) (UniProt P30968). Briefly: Human gonadotropin-releasing hormone receptor (GnRHR) small molecule agonists, calcium flux assay in GnRHR-HEK293 cells (AID 1920063). Note: nearly all actives have a fitted effect of over 35% in size. Put shortly: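 Compounds dissolved in DMSO are pin-transferred onto dye-loaded GnRHR-HEK293 cells, which were seeded 18 h before at 37 C/5% CO2. Calcium signal is read as fluorescence intensity at 1 s intervals for 3 min.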
For orientation: A change in cytosolic calcium serves as a functional read-out for many receptors and channels.

For experiment [4], the target named is KiSS-1 receptor (Homo sapiens) (UniProt Q969F8). Briefly: Human kisspeptin (KISS1R) small molecule agonists, calcium flux assay in KISS1R-HEK293 cells (AID 1920064; active = well fitted curve in the direction sought with a large enough effect in the repeat runs; an effect the other way counts as inactive or inconclusive). The method, boiled down:
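Cell line: HEK293, stable human KISS1R. Dye loading 1 h at 37 C after 18 h culture. Read: kinetic fluorescence, 480/540 nm, 3 min at 1 s intervals.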

A short description of experiment [5]: G protein-coupled receptor (GPCR) small molecule agonists, calcium flux assay: HEK293 wild type cell line counter screen (AID 1920065). Put shortly: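 Tox21 10K compounds, 15 concentrations each in triplicate, pin-transferred in DMSO onto dye-loaded cells; kinetic read at 480/540 nm for 3 min, 1 s intervals.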
Experiment [6] is described as follows: p53 small molecule agonists, cell-based qHTS assay with human liver microsomes (AID 1963577).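 Note: p53 response element beta-lactamase reporter cells with liver microsomes plus NADPH.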 The method, boiled down: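 p53RE-bla cells; 5 h settle, 37 C/5% CO2; cpd + HLM 0.5 mg/mL + NADPH 0.5 mg/mL (final); 16 h 37 C; LiveBLAzer 2 h RT dark; fluorescence readout.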
Experiment [7] is described as follows: p53 small molecule agonists, cell-based qHTS assay with rat liver microsomes (AID 1963578). The method, boiled down: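 Rat liver microsome activation: microsomes 0.5 mg/mL, NADPH 0.5 mg/mL final; p53RE-bla cells, 16 h 37 C; LiveBLAzer readout, 2 h RT dark.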
Experiment [8] in a line: p53 small molecule agonists, cell-based qHTS assay with rat liver microsomes: qHTS cell viability counter screen (AID 1963580). Note: nearly all actives have a fitted effect of over 45% in size. Put shortly: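 Cytotoxicity counter screen: intracellular ATP read by CellTiter-Glo luminescence in the p53 reporter wells. HCT-116 p53RE-bla cells were treated for 16 h at 37 C alongside rat liver microsomes and NADPH, each 0.5 mg/mL final.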
A short description of experiment [9]: p53 small molecule agonists, cell-based qHTS assay: qHTS cell viability counter screen (AID 1963581). Note: nearly all actives have a fitted effect of over 45% in size. Put shortly: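 ATP content measured by luminescence in HCT-116 p53RE-bla cells treated 16 h at 37 C, same wells as the reporter screen.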
Experiment [10] in a line: p53 small molecule agonists, cell-based qHTS assay (AID 1963582; active = well fitted activation curve with a large enough effect in the signal ratio in the repeat runs, not every such curve was filed as active; the % refers to the signal ratio). Put shortly:
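16 h compound exposure (37 C) of p53 response element–bla cells, preceded by 5 h recovery at 37 C/5% CO2; read-out via LiveBLAzer B/G FRET substrate, 2 h RT, fluorescence intensity.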

The target of experiment [11] is 5-hydroxytryptamine receptor 2A (Homo sapiens) (UniProt P28223). Briefly: 5-hydroxytryptamine receptor 2A (HTR2A) small molecule antagonists, cell-based qHTS assay (AID 1963586). Note: nearly all actives have a fitted effect of over 45% in size. Note: potency is the fitted concentration of half-maximal effect. The method, boiled down:
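CHO cells stably expressing human HTR2A were plated for 18 h at 37 C, then loaded with calcium dye for 1 h. Compounds were preincubated 5 min at room temperature before DOI (4 nM solution) was added. Kinetic fluorescence was read for 3 min.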

For experiment [12] the target is unchanged. Briefly: 5-hydroxytryptamine receptor 2A (HTR2A) small molecule agonists, cell-based qHTS assay (AID 1963587). Note: nearly all actives have a fitted effect of over 30% in size. The method, boiled down: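 Kinetic calcium-flux fluorescence (2 min, 1 sec intervals) after compound addition in agonist mode. HTR2A-CHO cells were cultured 18 h, then dye-loaded 1 h at 37 C.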
The target in experiment [13] is Muscarinic acetylcholine receptor M1 (Homo sapiens) (UniProt P11229). Kind of experiment: Cholinergic receptor muscarinic 1 (CHRM1) small molecule antagonists, cell-based qHTS assay (AID 1963588). Note: nearly all actives have a fitted effect of over 40% in size. The method, boiled down: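 Compounds were tested at 15 concentrations in three independent runs. Dye-loaded CHRM1-CHO cells were exposed 5 min at room temperature before stimulation by acetylcholine added at 50nM. Intracellular calcium was read kinetically on FDSS for 3 min.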

Experiment [14] shares this target. Kind of experiment: Cholinergic receptor muscarinic 1 (CHRM1) small molecule agonists, cell-based qHTS assay (AID 1963589). Note: nearly all actives have a fitted effect of over 35% in size. The method, boiled down:
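Homogeneous fluorescence calcium flux, agonist mode. Human M1-expressing CHO cells; compound dosed at 15 concentrations, three independent runs; signal sampled every 1 sec.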

Experiment [15] can be described thus: cAMP Responsive Elements (CRE) small molecule agonists, cell-based qHTS assay (AID 1963590). The method, boiled down: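 HEK 293T cells stably bearing CRE-bla were plated at 2,000 cells per well and rested 18 h. Compounds, positive controls or DMSO were added for 3 h at 37 C. LiveBLAzer B/G substrate was then loaded for 2 h at room temperature.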
A short description of experiment [16]: cAMP Responsive Elements (CRE) small molecule antagonists, cell-based qHTS assay (AID 1963591; active = well fitted inhibition curve with a large enough effect in the signal ratio in the repeat runs, not every such curve was filed as active; the % refers to the signal ratio). The method, boiled down:
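First, CRE-bla HEK293T cells settled 18 h at 37 C. Next, compound and 0.25 uM final NKH477 were applied for 3 h. Last, LiveBLAzer B/G substrate was loaded for 2 h at room temperature.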

In experiment [17] the target is D(2) dopamine receptor (Homo sapiens) (UniProt P14416). Kind of experiment: Dopamine D2 receptor (DRD2) small molecule agonists, cell-based qHTS assay (AID 1963594). Note: nearly all actives have a fitted effect of over 35% in size. The method, boiled down: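 cAMP accumulation in DRD2-HEK293 cells measured by HTRF after 1 h detection; compounds added 10 min before NKH477 (200nM […]) forskolin-analogue stimulation, 30 min at room temperature, with Ro20-1724 present at 0.1 mM final.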

The target of experiment [18] is Beta-2 adrenergic receptor (Homo sapiens) (UniProt P07550). Kind of experiment: Adrenergic beta2 receptor (ADRB2) small molecule antagonists, cell-based qHTS assay (AID 1963592). Note: nearly all actives have a fitted effect of over 50% in size. Note: potency is the fitted concentration of half-maximal effect. Put shortly:
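Assay format: CHO-ADRB2 cells, 18-20hr seeding at 37C/5% CO2, then compound plus 1nM isoproterenol agonist mix for 0.5hr RT. Homogeneous time-resolved fluorescence cAMP detection after 1hr, expressed as 665/615 nm ratio.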

The target of experiment [19] is D(2) dopamine receptor (Homo sapiens) (UniProt P14416). Kind of experiment: Dopamine D2 receptor (DRD2) small molecule antagonists, cell-based qHTS assay (AID 1963595; active = well fitted inhibition curve with a large enough effect in the signal ratio in the repeat runs, with a control signal flat; the % refers to the signal ratio). Put shortly: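 Stable D2 receptor HEK293 line, 24 h after seeding. Compound preincubated 10 min, then quinpirole (12 nM) with forskolin analogue NKH477 (200 nM), 30 min, room temperature. Detection by time-resolved FRET of cAMP.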

Experiment [20] in a line: p53 small molecule agonists, cell-based qHTS assay with human liver microsomes: qHTS cell viability counter screen (AID 1963579). Note: nearly all actives have a fitted effect of over 45% in size. The method, boiled down:
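Luminescent CellTiter-Glo read-out, 30 min at room temperature, gauged cytotoxicity in p53RE-bla cells exposed 16 h at 37 C to DMSO-dissolved compounds with metabolic activation by human liver microsomes and NADPH, each 0.5 mg/mL final.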

Sequence of Muscarinic acetylcholine receptor M1 (Homo sapiens) (P11229 whole entry, looked up): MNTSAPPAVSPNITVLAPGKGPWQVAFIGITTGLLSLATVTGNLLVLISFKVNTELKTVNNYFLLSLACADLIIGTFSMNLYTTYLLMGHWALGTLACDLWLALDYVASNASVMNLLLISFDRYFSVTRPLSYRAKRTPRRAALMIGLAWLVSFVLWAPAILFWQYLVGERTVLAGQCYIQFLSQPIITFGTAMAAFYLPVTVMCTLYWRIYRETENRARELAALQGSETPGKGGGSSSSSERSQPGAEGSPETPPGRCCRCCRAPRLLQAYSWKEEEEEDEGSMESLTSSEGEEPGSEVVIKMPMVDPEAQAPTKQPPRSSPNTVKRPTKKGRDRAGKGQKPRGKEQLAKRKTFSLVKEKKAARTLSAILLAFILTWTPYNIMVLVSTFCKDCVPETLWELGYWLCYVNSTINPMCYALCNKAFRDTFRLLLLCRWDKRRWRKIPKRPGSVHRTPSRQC
Sequence of KiSS-1 receptor (Homo sapiens) (Q969F8 whole entry, looked up): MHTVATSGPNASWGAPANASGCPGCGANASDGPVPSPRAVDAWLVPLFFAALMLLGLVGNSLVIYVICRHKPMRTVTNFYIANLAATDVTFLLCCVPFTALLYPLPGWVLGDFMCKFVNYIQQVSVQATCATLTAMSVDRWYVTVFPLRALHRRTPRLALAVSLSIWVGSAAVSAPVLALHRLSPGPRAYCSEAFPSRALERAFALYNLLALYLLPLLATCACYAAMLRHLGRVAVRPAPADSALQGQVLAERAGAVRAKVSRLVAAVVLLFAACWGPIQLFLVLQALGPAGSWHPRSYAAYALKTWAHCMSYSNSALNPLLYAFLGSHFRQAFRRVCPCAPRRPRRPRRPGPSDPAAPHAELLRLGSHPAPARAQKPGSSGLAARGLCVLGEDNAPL
Sequence of Gonadotropin-releasing hormone receptor (Homo sapiens) (P30968 whole entry, looked up): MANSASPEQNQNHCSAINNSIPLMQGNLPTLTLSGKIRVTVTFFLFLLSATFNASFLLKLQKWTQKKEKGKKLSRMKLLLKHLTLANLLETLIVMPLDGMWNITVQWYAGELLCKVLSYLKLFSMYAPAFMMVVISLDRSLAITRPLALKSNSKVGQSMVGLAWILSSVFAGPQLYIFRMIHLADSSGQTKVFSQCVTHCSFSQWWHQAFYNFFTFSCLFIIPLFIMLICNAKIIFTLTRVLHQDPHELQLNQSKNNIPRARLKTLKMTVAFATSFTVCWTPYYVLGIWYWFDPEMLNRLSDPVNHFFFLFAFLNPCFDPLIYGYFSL
Sequence of 5-hydroxytryptamine receptor 2A (Homo sapiens) (P28223 whole entry, looked up): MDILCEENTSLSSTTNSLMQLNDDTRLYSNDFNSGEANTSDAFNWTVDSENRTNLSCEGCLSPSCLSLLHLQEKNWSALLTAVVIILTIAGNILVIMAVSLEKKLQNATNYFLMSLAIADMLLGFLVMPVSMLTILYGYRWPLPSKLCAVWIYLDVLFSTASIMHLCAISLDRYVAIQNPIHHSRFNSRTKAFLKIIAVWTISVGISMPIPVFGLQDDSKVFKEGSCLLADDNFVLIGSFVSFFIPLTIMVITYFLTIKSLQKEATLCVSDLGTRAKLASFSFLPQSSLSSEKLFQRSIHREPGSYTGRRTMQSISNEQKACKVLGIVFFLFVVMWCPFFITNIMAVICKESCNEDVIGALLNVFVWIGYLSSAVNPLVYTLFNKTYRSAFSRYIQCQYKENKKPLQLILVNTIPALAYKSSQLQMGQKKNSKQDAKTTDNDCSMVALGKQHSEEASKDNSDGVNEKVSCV
Sequence of Beta-2 adrenergic receptor (Homo sapiens) (P07550 whole entry, looked up): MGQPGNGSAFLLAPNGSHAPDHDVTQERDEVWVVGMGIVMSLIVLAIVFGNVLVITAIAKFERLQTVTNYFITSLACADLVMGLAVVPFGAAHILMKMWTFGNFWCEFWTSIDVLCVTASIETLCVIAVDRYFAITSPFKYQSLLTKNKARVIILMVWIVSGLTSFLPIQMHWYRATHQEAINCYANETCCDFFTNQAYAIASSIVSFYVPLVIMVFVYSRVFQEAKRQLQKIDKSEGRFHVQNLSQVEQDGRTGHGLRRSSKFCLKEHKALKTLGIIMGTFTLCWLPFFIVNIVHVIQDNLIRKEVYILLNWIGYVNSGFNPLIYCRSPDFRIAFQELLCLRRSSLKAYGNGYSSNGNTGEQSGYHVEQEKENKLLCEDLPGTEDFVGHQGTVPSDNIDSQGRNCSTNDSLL
Sequence of D(2) dopamine receptor (Homo sapiens) (P14416 whole entry, looked up): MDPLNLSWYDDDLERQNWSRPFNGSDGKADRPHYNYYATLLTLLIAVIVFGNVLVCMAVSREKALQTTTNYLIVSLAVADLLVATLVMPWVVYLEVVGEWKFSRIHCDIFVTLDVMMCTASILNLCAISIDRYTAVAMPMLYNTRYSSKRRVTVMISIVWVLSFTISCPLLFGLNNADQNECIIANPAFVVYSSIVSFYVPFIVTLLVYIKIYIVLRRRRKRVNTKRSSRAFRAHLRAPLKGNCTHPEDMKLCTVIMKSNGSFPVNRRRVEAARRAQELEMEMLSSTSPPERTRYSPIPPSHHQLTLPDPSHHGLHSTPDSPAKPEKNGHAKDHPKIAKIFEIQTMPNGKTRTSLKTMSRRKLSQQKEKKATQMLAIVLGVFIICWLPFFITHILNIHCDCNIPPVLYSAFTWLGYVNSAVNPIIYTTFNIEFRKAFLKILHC

For the compound `CCCCCCCCCCCC`, the Potency entry in experiment [1], in [2], in [3], in experiment [6], in experiment [7] and in experiment [8] was “inactive” each time. The Potency result in experiment [9], in [10], in [11], in experiment [12], in experiment [13] and in [14] was “inactive” in each case. Moreover, the Potency result in experiment [15], in [16] and in experiment [17] was “inactive” in each case. Further, the result in experiment [4] and in [5] was inactive.

As for `C[Si]1(C)N[Si](C)(C)N[Si](C)(C)N1`, the Potency result in experiment [1], in experiment [2], in [3], in experiment [6], in experiment [7] and in [8] was “inactive” in each case. The Potency entry in experiment [9], in [10], in experiment [11], in [12], in [13] and in experiment [14] was “inactive” throughout. In addition, the Potency entry in [15], in experiment [16], in [18] and in experiment [19] was “inactive” each time. Also, the outcome in experiment [4] and in experiment [5] was inactive.

On to `CC(COC(C)(C)C)OCCCO` (centres undefined), for which the Potency result in experiment [1], in experiment [2], in experiment [3], in experiment [6], in [7] and in experiment [8] was “inactive” in each case. Moreover, the Potency result in experiment [9], in [10], in experiment [11], in experiment [12], in [13] and in experiment [14] was “inactive” throughout. The Potency result in experiment [15], in experiment [18], in experiment [17] and in [19] was “inactive” each time. Moreover, the outcome in [4] and in [5] was inactive.

On to `COc1ccccc1NC(=O)c1cc2ccccc2cc1O`, for which the Potency result in experiment [1], in experiment [3], in experiment [6], in experiment [7], in [20] and in experiment [12] was “inactive” throughout. The Potency entry in [13], in [14], in [17] and in experiment [19] was “inactive” each time. Besides, the Potency is 61.1 µM (active) in [2], 21.1 µM (active) in experiment [11] and 54.5 µM (active) in experiment [18]. Further, the outcome in experiment [4] and in experiment [5] was inactive.

As to `CC(C)[N+](C)(C)CC(O)COc1cccc2ccccc12` (centres undefined), the Potency entry in experiment [1], in experiment [2], in experiment [3], in experiment [6], in experiment [7] and in experiment [8] was “inactive” in each case. Besides, the Potency result in [9], in experiment [10], in experiment [11], in experiment [12], in experiment [13] and in experiment [14] was “inactive” in each case. For the same compound, the Potency result in experiment [15], in experiment [16] and in [19] was “inactive” in each case. Besides, the result in experiment [4] and in experiment [5] was inactive. Further, the Potency in [18] is 15 µM (active).

On to `O=c1c(-c2ccccc2)c1-c1ccccc1`, for which the Potency in experiment [1] was 1.19 µM (active); in [2], 2.66 µM (active). For the same compound, the Potency entry in [3], in experiment [6], in experiment [7], in experiment [20], in experiment [11] and in [12] was “inactive” in each case. The Potency result in experiment [14], in experiment [18], in experiment [17] and in experiment [19] was “inactive” each time. Moreover, the outcome in [4] and in experiment [5] was inactive.

In the case of `CCCCOC(=O)C(C)CC` (centres undefined), the Potency result in experiment [1], in [2], in experiment [3], in experiment [6], in [7] and in experiment [8] was “inactive” in each case. Moreover, the Potency result in experiment [9], in experiment [10], in [11], in experiment [12], in [13] and in [14] was “inactive” throughout. Besides, the Potency result in experiment [15], in experiment [16], in experiment [18], in experiment [17] and in experiment [19] was “inactive” throughout. The outcome in experiment [4] and in experiment [5] was inactive.
